Where “and” joins values, the source holds several entries; their conditions need not be identical. Identical values can stand only once. More than one record can exist for a structure, and the calls need not agree. Calls of active or inactive are those of the source. Rule for the calls: active = hit-call score of the fitted dose curve at least 0.9, where 1 is the maximum; inactive = score below 0.9.

These results are taken from PubChem BioAssay (EPA / NIEHS).

A short description of assay [1]: ATG_PBREM_CIS: Attagene CIS-FACTORIAL HepG2 Assay for human Phenobarbital-responsive Enhancer Module (PBREM) (AID 2282955). As to conditions: HepG2 PBREM cis-reporter, Attagene multiplexed transcription; actives raise or lower the signal. In outline: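 After a 24 h incubation with test chemical, transfected HepG2 cells yield total RNA; reporter-specific RT-PCR products are fluorescently labelled, HpaI-digested and resolved by capillary electrophoresis against ROX size standards.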

Assay [2] has as its target Paired box protein Pax-6 (Homo sapiens) (UniProt P26367). The assay can be described thus: ATG_Pax6_CIS: Attagene CIS-FACTORIAL HepG2 Assay for human Paired Box 6 (PAX6) (AID 2282956). As to conditions: HepG2 CIS-FACTORIAL PAX6 reporter transcription, RNA readout; actives raise or lower the signal. In outline:
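Readout: reporter transcript fluorescence after RT-PCR and capillary electrophoresis. Cells: HepG2, transiently transfected with cis-regulated MRTUs. Exposure 24 h. Gain or loss of signal fitted bidirectionally relative to DMSO.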

Assay [3] is described as follows: ATG_PXRE_CIS: Attagene CIS-FACTORIAL HepG2 Assay for human Pregnane X Receptor Element (PXRE) (AID 2282957). As to conditions: HepG2 Attagene CIS-FACTORIAL PXRE reporter, mRNA; actives raise or lower the signal. Put shortly: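 Reporter transcripts under endogenous PXR-responsive cis-regulation quantified from total RNA of transfected HepG2 cells 24 h post-dosing, via RT-PCR with fluorescent primer extension and capillary electrophoresis. Gain or loss of signal fitted against DMSO baseline.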

The nature of assay [4]: ATG_RORE_CIS: Attagene CIS-FACTORIAL HepG2 Assay for human RAR-related Orphan Receptor Element (RORE) (AID 2282959). The following applies: HepG2 Attagene cis-factorial RORE reporter, mRNA; actives raise or lower the signal. In outline:
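Fluorescence intensity of reporter-specific cDNA fragments, separated by capillary electrophoresis, gives the signal. Source: HepG2 liver cells transiently transfected with cis-element reporters and exposed 24 h; DMSO-normalized bidirectional fit.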

A short description of assay [5]: ATG_Sox_CIS: Attagene CIS-FACTORIAL HepG2 Assay for human SRY-box transcription factor (SOX) (AID 2282960). As to conditions: HepG2 Attagene cis-factorial SOX reporter, mRNA; actives raise or lower the signal. Put shortly: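 After 24 h of chemical treatment, transfected HepG2 reporter cells are lysed for total RNA. Transcript levels come from RT-PCR with labelled primer extension and capillary electrophoresis, analysed bidirectionally versus DMSO.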

Assay [6] has as its target Transcription factor Sp1 (Homo sapiens) (UniProt P08047). The assay can be described thus: ATG_Sp1_CIS: Attagene CIS-FACTORIAL HepG2 Assay for human Specificity Protein 1 (Sp1) (AID 2282961). The following applies: HepG2 Sp1 cis-reporter transcription, actives raise or lower the signal. In outline: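 Sp1-driven reporter mRNA, read as capillary electrophoresis fluorescence after RT-PCR, in transiently transfected HepG2 cells dosed for 24 h; signal change in either direction relative to DMSO.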

The nature of assay [7]: ATG_SREBP_CIS: Attagene CIS-FACTORIAL HepG2 Assay for human Sterol Regulatory Element Binding (SREBP) (AID 2282962). As to conditions: HepG2 Attagene cis-factorial SREBP reporter, mRNA; actives raise or lower the signal. In outline:
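Readout: fluorescent reporter-transcript peaks resolved by capillary electrophoresis after RT-PCR. Cells were human HepG2 carrying transfected cis-promoter reporter constructs, dosed for 24 h. Gain or loss of signal was fitted against DMSO controls.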

Assay [8] deals with Signal transducer and activator of transcription 3 (Homo sapiens) (UniProt P40763). The assay can be described thus: ATG_STAT3_CIS: Attagene CIS-FACTORIAL HepG2 Assay for human Signal Transducer and Activator of Transcription 3 (STAT3) (AID 2282963). The following applies: HepG2, Attagene cis-factorial STAT3 reporter transcription; actives raise or lower the signal. In outline: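 HepG2, MRTU-transfected, 24 h dosing. RNA → RT → PCR → FAM label → HpaI → CE. Bidirectional fit vs DMSO.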

Assay [9] in a line: ATG_TA_CIS: Attagene CIS-FACTORIAL HepG2 Assay for human TA Basal Promoter (AID 2282964). The following applies: HepG2 Attagene CIS-factorial TA basal promoter reporter; actives raise or lower the signal. Put shortly:
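Background-control readout: TA basal promoter reporter mRNA, fitted in both directions relative to DMSO. Measured by RT-PCR and capillary electrophoresis 24 hours after treating HepG2 human liver cells transiently carrying multiplexed cis-regulated reporter constructs.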

Assay [10] in a line: ATG_PPRE_CIS: Attagene CIS-FACTORIAL HepG2 Assay for human Peroxisome Proliferator-activated Response Element (PPRE) (AID 2282958). As to conditions: HepG2 PPRE cis-element reporter, Attagene transcription factor profiling; actives raise or lower the signal. Put shortly: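 Multiplexed reporter transcription units under cis-regulatory promoters were transfected into HepG2 cells to capture endogenous factor activity. A 24 h incubation preceded RNA isolation and fluorescent RT-PCR fragment analysis.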

Transcription factor Sp1 (Homo sapiens), sequence (P08047 whole entry, looked up): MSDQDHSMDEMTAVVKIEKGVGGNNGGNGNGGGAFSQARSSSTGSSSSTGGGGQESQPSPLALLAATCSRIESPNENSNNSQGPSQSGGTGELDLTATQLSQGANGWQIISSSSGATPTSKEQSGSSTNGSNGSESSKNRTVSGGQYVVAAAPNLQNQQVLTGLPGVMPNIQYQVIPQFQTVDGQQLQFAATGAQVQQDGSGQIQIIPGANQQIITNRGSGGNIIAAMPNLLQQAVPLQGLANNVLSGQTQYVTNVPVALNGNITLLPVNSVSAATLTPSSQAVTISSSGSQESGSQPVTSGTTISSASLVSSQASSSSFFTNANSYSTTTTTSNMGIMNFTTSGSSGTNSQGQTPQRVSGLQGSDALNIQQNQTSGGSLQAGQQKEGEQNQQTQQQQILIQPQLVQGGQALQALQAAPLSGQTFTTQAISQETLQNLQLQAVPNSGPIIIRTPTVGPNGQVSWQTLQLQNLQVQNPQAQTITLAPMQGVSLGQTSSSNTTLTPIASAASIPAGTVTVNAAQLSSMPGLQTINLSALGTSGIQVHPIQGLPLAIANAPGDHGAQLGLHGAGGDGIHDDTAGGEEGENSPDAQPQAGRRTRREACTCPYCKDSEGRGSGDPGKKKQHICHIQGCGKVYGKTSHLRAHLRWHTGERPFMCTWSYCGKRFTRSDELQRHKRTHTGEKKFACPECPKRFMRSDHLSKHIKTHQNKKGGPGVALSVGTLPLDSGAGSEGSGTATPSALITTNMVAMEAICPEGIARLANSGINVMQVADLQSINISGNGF
Signal transducer and activator of transcription 3 (Homo sapiens), sequence (P40763 whole entry, looked up): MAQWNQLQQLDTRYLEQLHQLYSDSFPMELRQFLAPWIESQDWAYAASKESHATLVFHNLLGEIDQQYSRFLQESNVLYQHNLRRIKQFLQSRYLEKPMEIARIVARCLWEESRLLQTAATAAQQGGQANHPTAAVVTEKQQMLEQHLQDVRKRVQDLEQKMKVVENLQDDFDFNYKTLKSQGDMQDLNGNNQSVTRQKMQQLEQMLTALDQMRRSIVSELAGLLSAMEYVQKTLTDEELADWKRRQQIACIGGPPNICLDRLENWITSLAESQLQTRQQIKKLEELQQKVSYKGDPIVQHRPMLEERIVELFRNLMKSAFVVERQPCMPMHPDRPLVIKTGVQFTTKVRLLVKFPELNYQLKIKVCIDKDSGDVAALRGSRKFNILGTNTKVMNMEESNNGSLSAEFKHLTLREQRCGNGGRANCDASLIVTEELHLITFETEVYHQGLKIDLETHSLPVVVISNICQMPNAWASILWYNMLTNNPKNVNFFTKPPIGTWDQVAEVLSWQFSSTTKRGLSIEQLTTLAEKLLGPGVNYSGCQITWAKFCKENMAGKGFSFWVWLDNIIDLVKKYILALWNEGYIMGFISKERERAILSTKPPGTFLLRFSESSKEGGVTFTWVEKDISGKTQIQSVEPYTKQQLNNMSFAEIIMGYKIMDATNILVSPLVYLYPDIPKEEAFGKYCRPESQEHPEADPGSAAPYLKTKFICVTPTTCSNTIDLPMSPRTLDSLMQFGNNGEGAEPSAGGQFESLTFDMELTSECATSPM
Paired box protein Pax-6 (Homo sapiens), sequence (P26367 whole entry, looked up): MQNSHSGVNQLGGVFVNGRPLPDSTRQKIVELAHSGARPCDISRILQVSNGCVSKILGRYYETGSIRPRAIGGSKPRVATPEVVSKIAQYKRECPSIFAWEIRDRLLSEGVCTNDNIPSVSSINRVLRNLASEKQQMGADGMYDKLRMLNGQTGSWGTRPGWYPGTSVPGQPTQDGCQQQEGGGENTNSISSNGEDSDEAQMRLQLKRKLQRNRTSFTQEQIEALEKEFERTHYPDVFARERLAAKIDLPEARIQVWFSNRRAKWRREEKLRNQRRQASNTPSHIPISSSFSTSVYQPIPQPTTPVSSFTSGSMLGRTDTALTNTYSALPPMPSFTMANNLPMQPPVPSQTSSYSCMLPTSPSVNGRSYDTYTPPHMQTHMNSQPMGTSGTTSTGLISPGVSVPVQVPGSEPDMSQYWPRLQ

On to `CCCCCCCCCCCCCCCS(=O)(=O)Oc1ccccc1`, for which the result in assay [1], in assay [2], in [4], in assay [5], in assay [6] and in assay [7] was inactive. Moreover, the outcome in assay [8] and in [9] was inactive. Moreover, the AC50 (commonly the concentration giving half of the maximal activity seen) in assay [3] is 0.778 µM (active).
`COC(=O)CCCCC(=O)OC`: the result in assay [2], in [3], in [10], in assay [4], in [5] and in assay [6] was inactive. Also, the compound was classed as inactive in assay [7], in assay [8] and in assay [9].
`CC(O)C(=O)O` (centres undefined): the outcome in assay [1], in [2], in assay [3], in assay [4], in [5] and in assay [6] was inactive. The outcome in assay [7], in assay [8] and in assay [9] was inactive.
For the compound `OC1CCC(C2CCCCC2)CC1` (centres undefined), the AC50 in assay [2] is 127 µM (active); in [3] it was 26.7 µM (active) and 25.6 µM (active) and 28.6 µM (active). Moreover, the compound was classed as inactive in assay [2], in assay [3], in assay [10], in [4], in assay [5] and in [6]. The compound was classed as inactive in assay [7], in assay [8] and in assay [9].
For the compound `CCN(CC)CCNc1ccc(CNC=O)c2sc3ccc(OC)cc3c(=O)c12`, the compound was called inactive in [2], in assay [3], in [10], in [5], in assay [7] and in [8]. Also, in assay [9], the outcome was inactive. For the same compound, the AC50 in assay [6] is 0.98 µM (active).
Regarding `CC(C)(C)c1cccc(C(C)(C)C)c1O`, the result in assay [1], in assay [3], in [10], in [5], in [7] and in assay [8] was inactive. Besides, the outcome in [9] was inactive. For the same compound, the AC50 was 162 µM (active) in [2] and 165 µM (active) in assay [6].
On to `CCCCCCCCOC(=O)CCCCCCCCC(=O)OCCCCCCCC`, for which the outcome in assay [1], in assay [2], in assay [3], in [10], in assay [4] and in assay [5] was inactive. The outcome in assay [6], in assay [7], in assay [8] and in [9] was inactive.
Regarding `COc1ccc([N+](=O)[O-])cc1N`, the result in assay [1], in assay [2], in assay [3], in [10], in assay [4] and in assay [5] was inactive. In addition, the result in [6], in assay [7], in assay [8] and in [9] was inactive.
`CCc1nn(C2CCCCC2)c2cc(C3(C#N)CCC(C(=O)O)CC3)ccc12` (centres undefined): the result in assay [1], in assay [3], in [5], in assay [6] and in [8] was inactive. Further, the AC50 was 100 µM (active) in assay [2]; 0.438 µM (active) in assay [10]; 32.4 µM (active) in assay [4]; 65.5 µM (active) in [7]; 69.9 µM (active) in assay [9].
As to `CC[C@H](c1ccc(O)cc1)[C@@H](CC)c1ccc(O)cc1`, the outcome in assay [1], in [2], in assay [10], in assay [4], in assay [5] and in assay [6] was inactive. The result in assay [7], in assay [8] and in assay [9] was inactive. The AC50 in assay [3] was 3.02 µM (active) [middle of 4 runs].
Consider `CCCCCCCC(=O)O`, for which the result in [1], in [2], in [3], in assay [4], in [5] and in assay [6] was inactive. For the same compound, the outcome in assay [7], in [8] and in assay [9] was inactive.
On to `CC(=O)CC(C)(C)O`, for which the result in assay [2], in assay [3], in assay [10], in assay [4], in assay [5] and in [6] was inactive. In addition, the call in [7], in assay [8] and in [9] was inactive. In addition, the AC50 in [3] is 25 µM (active).
As to `Cc1oc(-c2ccccc2)nc1CCOc1ccc(C[C@H](Nc2ccccc2C(=O)c2ccccc2)C(=O)O)cc1`, in assay [2], the AC50 was 14.4 µM (active). The compound was called inactive in [3], in assay [4], in assay [5], in assay [6], in assay [7] and in [8]. The result in [9] was inactive.
As for `CCC(C)(C)C1CCC(O)CC1` (centres undefined), the outcome in assay [1], in assay [2], in assay [10], in [5], in assay [6] and in assay [7] was inactive. Besides, the compound was called inactive in [8] and in assay [9]. The AC50 in [3] was 21.9 µM (active) [middle of 4 runs].
On to `CCCCC(CC)COC(=O)CCCCC(=O)OCC(CC)CCCC` (centres undefined), for which the outcome in assay [1], in assay [2], in [3], in assay [10], in assay [4] and in assay [5] was inactive. In addition, the outcome in assay [6], in assay [7], in assay [8] and in [9] was inactive.
`CCCCCCCCC(=O)O`: the outcome in [1], in [2], in [3], in assay [4], in assay [5] and in [6] was inactive. The call in [7], in [8] and in assay [9] was inactive.
Consider `CN1CCN(c2ccccc2/C=C2\SCCN(c3ccc(Cl)c(Cl)c3)C2=O)CC1`, for which the result in [1], in assay [2], in [10], in assay [4], in assay [5] and in [6] was inactive. In addition, the call in assay [8] and in [9] was inactive. Further, the results for the AC50 in assay [3] and in [7] were 2.88 µM (active) and 5.37 µM (active), respectively.
Consider `Oc1cccc(O)c1`, for which the result in assay [2], in assay [3], in assay [10], in assay [4], in [5] and in assay [6] was inactive. The compound was called inactive in assay [7], in assay [8] and in assay [9].
`COc1cc(CCC(=O)CC(=O)CCc2ccc(O)c(OC)c2)ccc1O`: the outcome in assay [1], in [2], in assay [10], in assay [4], in assay [5] and in assay [6] was inactive. The compound was called inactive in assay [7], in assay [8] and in assay [9]. Moreover, the AC50 in assay [3] was 8.44 µM (active).
